GRP78 ERSR act: ER stress response induction in glioma | U87-MG GRP78 promoter luciferase reporter, 16 h | Potency, µM, inactives show at the highest dose activation, hits mostly activators | actives 0.02% (n = 420,000); note: series mostly up to about 76 µM; % of control where 0% means no effect; nearly all actives have a fitted effect of over 35% in size
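ERSR induction read as luciferase luminescence (Bright-Glo, 10 min at room temperature) in stably transfected human U87-MG glioma cells exposed to compounds for 16 h, using GRP78 as sensor.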
VDR inh: inhibitors of human vitamin D receptor. P11473. VDR-SRC2-3 peptide fluorescence polarization, 2 h. Potency, µM, without a hit: max response, negative = inhibition, usual class: inhibitors. actives 0.93% (n = 400,000). AID 504847; note: % is set by controls: 0 for no effect and ±100 for the full control effect
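Inhibition of the VDR/SRC2-3 peptide interaction is quantified by fluorescence polarization. Compounds (23 nl, pintool) incubate with the reagents for 2 hours at ambient room temperature.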
12-LOX inh: inhibitors of human 12S-lipoxygenase ALOX12; purified 12hLO, xylenol orange hydroperoxide absorbance; actives 1.1% (n = 580,000); Potency, µM (titrated, usually from 108 µM), for inactives: top-dose activity change, negative = inhibition, usual class: inhibitors; note: % is set by controls: 0 for no effect and ±100 for the full control effect
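Purified human 12hLO (150 nM final) in 25 mM Hepes, 0.01% Triton X-100, pH 7.0 was preincubated 15 min at room temperature with compound. Then 40 uM arachidonic acid was added, 30 min. Hydroperoxide was read by Fe-XO absorbance ratio 573/405 nm.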
Sfp PPTase inh: Sfp phosphopantetheinyl transferase inhibition; actives 3.5% (n = 310,000); Biochemical Sfp PPTase activity, qHTS; AID 1490; Potency, µM, without a hit: largest response in the series, negative = inhibition, usual class: inhibitors; Q9F4F7;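 note: the enzyme is Sfp with the accession as filed and its product quenches rhodamine fluorescence; 0% = enzyme reaction without inhibitor and -100% = no enzyme wells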
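Compounds were incubated with enzyme (final 15 nM) for 15 min at room temperature before substrate addition started the reaction. Fluorescence at 525 nm excitation, 598 nm emission was recorded immediately and after 30 minutes.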
G9a block: G9a (human) methyltransferase inhibition. Q96KQ7. G9a H3K9 monomethylation, AlphaScreen, 2 h. Potency, µM (titrated, usually from 102 µM), inactives show top-dose activity, negative = inhibition, usual class: inhibitors. actives 8.8% (n = 350,000). AID 504332; note: % is set by controls: 0 for no effect and ±100 for the full control effect; nearly all actives have a fitted effect of over 75% in size
Target sequence (Q96KQ7 913-1193 limits assumed): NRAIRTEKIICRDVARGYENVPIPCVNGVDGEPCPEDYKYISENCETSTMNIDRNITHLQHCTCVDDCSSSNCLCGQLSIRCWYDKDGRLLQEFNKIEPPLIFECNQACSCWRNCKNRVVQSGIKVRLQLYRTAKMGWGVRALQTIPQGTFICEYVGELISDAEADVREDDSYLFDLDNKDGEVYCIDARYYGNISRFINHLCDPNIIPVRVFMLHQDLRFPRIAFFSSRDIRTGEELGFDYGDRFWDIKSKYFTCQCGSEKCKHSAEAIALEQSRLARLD
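Using a bead-based AlphaScreen, monomethylated H3K9 product from 2 h room-temperature reactions (G9a 20 nM, peptide 500 nM, SAM 20 uM) was detected with 0.5 ug/mL rabbit anti-H3K9me1 antibody.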
Numbers without * were called inactive; [ ] = remark or other dose. The sample as a whole holds a higher share of hits than the screen did. Calls come from the whole dose curve; as a rule, active = well fitted curve in the direction sought with a large enough effect; inconclusive = small, poorly fitted or top-dose-only effect, or another doubt; inactive = no such curve, though single readings can be large; an effect the other way counts as inactive or inconclusive. Potency is the fitted concentration of half-maximal effect.

How did Cc1ccsc1/C=N/NC(=O)CN1CCN(Cc2ccccc2)CC1 do in these assays?
GRP78 ERSR act: -0.8%; VDR inh: 0.9%; 12-LOX inh: 114.5%; Sfp PPTase inh: 7.4%

What do the screens show for `COc1ccc(OCc2nc(C#N)c(NCc3ccco3)o2)cc1`?
12-LOX inh: -18.9%

How did Cc1ccc(CNc2nc3ccccc3nc2NS(=O)(=O)c2ccc(F)cc2)cc1 do in these assays?
12-LOX inh: 13.9%

Results for Cc1cc(N2C(=O)C(O)=C(C(=O)c3ccc(C)o3)C2c2cccs2)no1 (configuration not stated) ?
GRP78 ERSR act: -0.8%; VDR inh: 2.6%; 12-LOX inh: inconclusive; Sfp PPTase inh: -17.0%; G9a block: inconclusive

What do the screens show for `CN(CC(=O)NCc1ccc(Cl)cc1)S(=O)(=O)c1ccc2[nH]c3c(c2c1)CCCC3`?
GRP78 ERSR act: -5.2%; VDR inh: 8.8%; 12-LOX inh: -19.1%; G9a block: 10µM*

How did Cc1ccc2nc(-c3ccc(O)cc3)c(Nc3ccc4c(c3)OCCO4)n2c1 do in these assays?
GRP78 ERSR act: -0.8%; VDR inh: -17.7%; 12-LOX inh: inconclusive; Sfp PPTase inh: 12.6%; G9a block: 8.91µM*

How did CCn1c(Cc2ccccc2)nnc1SCC(=O)NC1CCCC1 do in these assays?
GRP78 ERSR act: -4.4%; VDR inh: -12.3%; 12-LOX inh: -3.9%; Sfp PPTase inh: 13.9%; G9a block: -25.8%

How did c1ccc(-c2ccc(Oc3nc(-c4ccccc4)cs3)cc2)cc1 do in these assays?
12-LOX inh: 29.9%

How did COc1ccc(NC(=O)c2c(NCc3cccs3)sc3c2CCCC3)c(OC)c1 do in these assays?
GRP78 ERSR act: -3.1%; VDR inh: 4.5%; 12-LOX inh: -9.6%; G9a block: inconclusive

How did CN(C)CCCNC(=O)CC(c1ccc(F)cc1)c1ccco1 (configuration not stated) do in these assays?
GRP78 ERSR act: -1.1%; VDR inh: 0.1%; 12-LOX inh: 1.3%; Sfp PPTase inh: 8.4%; G9a block: 26.8%

Results for O=C1CSc2ccc(C(=O)OCc3nc(-c4ccccc4)no3)cc2N1 ?
12-LOX inh: -9.2%

Results for C[C@H](O)[C@H](O)[C@H]1CNc2nc(N)[nH]c(=O)c2N1 ?
GRP78 ERSR act: -1.0%; VDR inh: 79.4µM*; 12-LOX inh: -4.5%; G9a block: 1.41µM*

How did COc1ccc2cc(S(=O)(=O)N3CCCC(C)C3)ccc2c1 (configuration not stated) do in these assays?
GRP78 ERSR act: -2.3%; VDR inh: 89.1µM*; 12-LOX inh: -25.5%; Sfp PPTase inh: -5.5%; G9a block: 21.4%

What do the screens show for `Nc1nc2c(c(=O)[nH]1)CN(Cc1ccccc1)CC2`?
GRP78 ERSR act: -5.2%; VDR inh: -16.9%; 12-LOX inh: 15.5%; G9a block: 2.1%[12.7 µM]

Results for O=C(O)c1ccc(Cl)c(S(=O)(=O)N(Cc2ccccc2)c2ccc(Cl)cc2)c1 ?
GRP78 ERSR act: -3.5%; VDR inh: -10.8%; 12-LOX inh: inconclusive; Sfp PPTase inh: 19.0%; G9a block: 50.1µM*

Results for CC(C)N1CCc2c(C#N)c(NCc3ccccc3)n3cnnc3c2C1 ?
12-LOX inh: -22.6%

What do the screens show for `Cc1cc(NC(=O)c2ccc(C#N)cc2)n(-c2ccccn2)n1`?
GRP78 ERSR act: -1.4%; VDR inh: -15.3%; 12-LOX inh: 0.2%; Sfp PPTase inh: -2.1%; G9a block: 44.7µM*

Results for CCOC(=O)C1=C(CSc2nc3c(cc2C#N)CN(C)CC3)OC(N)=C(C#N)C1c1ccc(F)cc1 (configuration not stated) ?
GRP78 ERSR act: -7.2%; VDR inh: 8.2%; 12-LOX inh: inconclusive; Sfp PPTase inh: 56.2µM*; G9a block: 39.8µM*

How did COc1cc(/C=C(\C#N)C(=O)Nc2ccccn2)ccc1O do in these assays?
GRP78 ERSR act: 9.7%; VDR inh: -18.6%; 12-LOX inh: inconclusive; Sfp PPTase inh: 7.1%; G9a block: inconclusive

What do the screens show for `CCCSc1nnc2c(n1)OC(c1ccc(Br)s1)Nc1ccccc1-2` (configuration not stated)?
GRP78 ERSR act: -0.6%; VDR inh: -17.5%; 12-LOX inh: inconclusive; G9a block: 7.08µM*

What do the screens show for `CCOc1ccc(C(=O)CN2CCN(S(=O)(=O)c3ccc(Cl)cc3)CC2)cc1`?
GRP78 ERSR act: -1.3%; VDR inh: -11.0%; 12-LOX inh: inconclusive; Sfp PPTase inh: -5.1%; G9a block: 35.5µM*

Bioassay records deposited in PubChem by National Center for Advancing Translational Sciences (NCATS).
